# Test results: PubChem BioAssay AID463173 (ICCB-Longwood Screening Facility, Harvard Medical School, 2010)
# In all, about 52,000 compounds went through this assay and about 1,700 (3.3%) were called active. Rule as the data show it: active = survival mostly below about 52% (no sharp cut-off); inactive = mostly above about 56%. The sample as a whole holds a higher share of actives than the screen did.
# Tested on: Wild type
# Test: S. aureus survival, RN4220 and DeltatarO strains – OD600, teichoic acid synthesis inhibitors, primary screen (AID 463173)
# Settings: S. aureus RN4220 wild type/DeltatarO growth, OD600, 18 h, active compounds read low, screened at 18.75 µg/mL (by protocol)
row,Compound,survival
1,Cc1ccc(S(=O)(=O)Nc2cc3c(cc2N2CCOCC2)n(C)c(=O)n3C)cc1,80% (inactive)
2,CCOc1ccc(CC(=O)NCCc2csc3nc(-c4ccccc4F)nn23)cc1,119% (inactive)
3,CC1CCc2onc(C(=O)N3CCN(c4cccc(Cl)c4)CC3)c2C1 (configuration not stated),88% (inactive)
4,CCOC(=O)c1c(Nc2cc(C)cc(C)c2)nnc(-c2ccccc2)c1-c1ccccc1,38% (inactive)
5,COc1ccc(OC)c(CNC(=O)c2c(C)oc3ncn(C)c(=O)c23)c1,70% (inactive)
6,Cc1cccc(CN2C(=O)CC(c3ccc(Cl)cc3)c3c(C)nn(-c4nc(C)cc(C)n4)c32)c1 (configuration not stated),76% (inactive)
7,COCCCN(Cc1ccco1)C(=O)c1cc2c(s1)-c1ccccc1OC2,12% (active)
8,CCCc1ccc(OCC(=O)Nc2sc3c(c2C(=O)OC)CCCCC3)cc1,43% (inactive)
9,CCOC(=O)c1ccc(NC(=O)CSc2nc(-c3cccs3)cc(C(F)(F)F)c2C#N)cc1,85% (inactive)
10,O=C(Nc1ccc(F)c(Cl)c1)N1CCN(C(=O)c2nsc3ccccc23)CC1,70% (inactive)
11,Cc1ccc(-c2nnc3ccccc3c2C(=O)Nc2cccc(C(F)(F)F)c2)cc1,120% (inactive)
12,Cc1ccc(CCNC(c2ccc(F)cc2)c2nnc(-c3ccccc3Cl)o2)cc1 (configuration not stated),0% (active)
13,COc1cccc(NC(=O)Cn2cc(C(=O)C3CCCCC3)c3ccccc32)c1,73% (inactive)
14,Cc1oc2ncn(CC(C)C)c(=O)c2c1C(=O)N(CCN(C)C)Cc1ccccc1,99% (inactive)
15,CCOC(=O)c1cnc2c(C)c(Cl)ccc2c1NCCc1ccccc1,-3% (active)
16,CC(C)CCNC(=O)c1cccc(-n2cnc3cccnc32)c1,136% (inactive)
17,CSc1ncc(C(=O)Nc2ccc(F)cc2F)c(-c2ccccc2)n1,73% (inactive)
18,CCCCN(C)CCNC(=O)Cn1ncc2c([nH]c3ccccc32)c1=O,0% (active)
19,CC(=O)Nc1cccc(C(=O)NCc2ccc3c(c2)CCN3C(=O)c2ccccc2)c1,63% (inactive)
20,CCSc1nsc(NC(=O)Nc2cccc(OC)c2)n1,95% (inactive)
21,COc1cc(NS(=O)(=O)c2ccc(NC(=O)COc3ccc(Cl)cc3Cl)cc2)nc(OC)n1,93% (inactive)
22,COc1ccc(N2CCN(c3nc(-c4ccccc4F)nc4ccccc34)CC2)cc1,92% (inactive)
23,Cc1ccc(-c2cc(C(=O)Oc3ccc(C#N)cc3)no2)cc1C,82% (inactive)

row,Compound,survival
1,Fc1ccc(CSc2nncn3c2cc2occc23)c(Cl)c1,88% (inactive)
2,COc1ccccc1NC(=O)c1oc2ccccc2c1NC(=O)c1c(F)cccc1F,60% (inactive)
3,COc1ccccc1NC(=O)CCn1nc(-c2ccccc2)c2ccccc2c1=O,4% (active)
4,CC(=O)Nc1c(C)nn(-c2ccccc2)c1N1CCC(C(=O)Nc2ccc(F)cc2Cl)CC1,60% (inactive)
5,Cn1c(=O)sc2cc(NS(=O)(=O)c3ccc(C(C)(C)C)cc3)ccc21,73% (inactive)
6,CCOc1ccc(C(=O)NCCSc2c(C)[nH]c3ccccc23)cc1OCC,86% (inactive)
7,COc1ccc(-c2nc3ccccc3n2Cc2ccccc2)cc1,0% (active)
8,COc1ccc(-c2cc(-c3ccccc3)nc(SCC(=O)Nc3ccccc3C)c2C#N)cc1,70% (inactive)
9,Cc1c(-c2nnc(SCC(=O)Nc3ccc(Br)cc3)o2)nnn1-c1ccc(F)cc1,80% (inactive)
10,C=CCc1ccccc1OCc1nc2ccccc2n1CC,76% (inactive)
11,CCOC(=O)c1c(NC(=O)/C=C/c2ccc(OCC)cc2)sc2c1CCC2,139% (inactive)
12,COc1ccc2c(c1)-c1nc(NC(=O)c3cccc(Br)c3)sc1CC2,54% (inactive)
13,CCn1c(O)c(/C=C/c2nc3ccccc3n2CC)sc1=S,108% (inactive)
14,CC(C)(C)OC(=O)N1CCC(c2c(C(=O)NCCN3CCOCC3)cnn2-c2ccccc2)CC1,64% (inactive)
15,COc1ccc(OC)c(CC2C(=O)Nc3ccc(Br)cc32)c1 (configuration not stated),84% (inactive)
16,COc1ccc(C(C)=O)cc1CSc1nc(NCc2ccc(Cl)cc2)c2ccccc2n1,0% (active)
17,CC1=C(C(=O)Nc2cccc(C(F)(F)F)c2)C2(CCN(C(C)C)CC2)OC1=O,91% (inactive)
18,COc1ccc(-n2ccnc(NCc3ccccc3Cl)c2=O)cc1OC,71% (inactive)
19,COc1cc(NC(=O)CSc2nc3ccccc3nc2Cc2ccccc2OC)cc(OC)c1,66% (inactive)
20,Cc1ccc2c(CNCCc3ccc(Cl)cc3)c(C(=O)O)n(Cc3ccc(F)cc3)c2c1,4% (active)
21,O=C(CSc1nnc(-c2ccc(Cl)cc2)c(-c2ccc(Cl)cc2)n1)NC1CCCC1,65% (inactive)
22,CCc1ccc(CN(Cc2ccco2)c2cnc(S(C)(=O)=O)nc2C(=O)Nc2c(C)cccc2C)cc1,70% (inactive)
23,CCS(=O)(=O)NCCc1sc2nc(-c3ccc(OC)cc3)nn2c1C,71% (inactive)

row,Compound,survival
1,CCCOc1ccc(CN2C(=O)C(=O)c3cccc(C)c32)cc1,38% (inactive)
2,CCOC(=O)c1cnc2c(ccc3ccccc32)c1Nc1ccc(C(C)=O)cc1,0% (active)
3,CCc1ccc(CNC(=O)CCCn2ccc3cc(S(=O)(=O)N4CCCC4)ccc32)cc1,63% (inactive)
4,CN1CCN(C(=O)c2cnn(-c3ccc(F)cc3F)c2C2CCN(C(=O)OC(C)(C)C)CC2)CC1,87% (inactive)
5,CC(=O)N1CCC(N(Cc2ccc(C)o2)C(=O)Nc2ccc(C)cc2)CC1,70% (inactive)
6,Cc1ccc(NC(=O)Cn2c(=O)n(CCC(C)C)c(=O)c3cccnc32)cc1C,90% (inactive)
7,Cc1nn2c(=O)cc(COC(=O)c3ccc(NC(=O)c4ccc(C(C)(C)C)cc4)cc3)nc2s1,74% (inactive)
8,Oc1c(C(c2ccccc2Cl)N2CCOCC2)sc2nc(-c3ccco3)nn12 (configuration not stated),-2% (active)
9,N#C/C(=C\c1ccc(-c2ccc(F)cc2F)o1)c1nc2ccccc2[nH]1,38% (inactive)
10,O=C(c1noc2c1CCCCC2)N1CCN(c2cccc(C(F)(F)F)c2)CC1,-3% (active)
11,CCn1c(=O)c2cc(C(=O)N(CCCOC(C)C)Cc3ccco3)sc2c2ccccc21,1% (active)
12,Cc1ccc(OCc2nc3ccccc3n2Cc2ccccc2Cl)cc1,7% (active)
13,CCc1cccc(C)c1NC(=O)CN1CCN(Cc2ccccc2Cl)S1(=O)=O,134% (inactive)
14,C=Cc1ccc(Cn2c(C(=O)O)c(CNCc3cc(Br)ccc3OC)c3ccc(C)cc32)cc1,99% (inactive)
15,CCC(C)NC(=O)c1cc2cc(S(=O)(=O)N3CCCCC3)ccc2n1C (configuration not stated),14% (active)
16,CC(=O)Nc1ccc(/C=C/c2nc(-c3ccccc3O)n(-c3ccccc3)n2)cc1,86% (inactive)
17,CCCCOc1ccc(S(=O)(=O)N2CCN(c3ccccc3OCC)CC2)cc1,112% (inactive)
18,Cc1cccc(NC(=O)Cn2nnc(C(=O)NCc3cccs3)c2N)c1,89% (inactive)
19,CC1CCCc2sc3nc(SCC(=O)c4ccc(Br)cc4)nc(N)c3c21 (configuration not stated),66% (inactive)
20,COc1ccc(OC(C)C(=O)NCc2nc(-c3cccc(C)c3)no2)cc1 (configuration not stated),87% (inactive)
21,CCOC(=O)C1CCCN(c2c(C(=O)c3ccc(C)cc3)cnc3ccc(OCC)cc23)C1 (configuration not stated),2% (active)
22,Cc1cc(C)c(NC(=O)Cn2c(=O)n(Cc3ccc(C(=O)NCc4ccc5c(c4)OCO5)cc3)c(=O)c3ccccc32)c(C)c1,83% (inactive)
23,Cc1ccc(C)c(CSc2c(C(C)C)cnc3c2c(=O)n(C)c(=O)n3C)c1,126% (inactive)

row,Compound,survival
1,COc1ccccc1Nc1nc2ccc(Cl)cc2nc1-n1nc(C)cc1C,138% (inactive)
2,Cc1ccc(-n2ncc(C(=O)NCCN3CCCC3)c2C2CCN(C(=O)OC(C)(C)C)CC2)cc1,153% (inactive)
3,CN1/C(=C2/SC(=O)N(Cc3ccccc3)C2=O)Sc2ccccc21,118% (inactive)
4,Cc1noc(C)c1S(=O)(=O)N(CC(=O)NCc1ccccc1Cl)c1ccc(C(C)C)cc1,82% (inactive)
5,COc1ccc(CNC(=O)c2cc3sccc3n2Cc2ccc(C)cc2)cc1,91% (inactive)
6,O=C(Cn1c(-c2cccs2)cc2ccccc21)NCc1ccccc1Br,120% (inactive)
7,COc1ccc(C2CC(=O)c3cc(-c4nc(-c5ccc(Cl)cc5)c(C)s4)c(=O)[nH]c3C2)cc1 (configuration not stated),71% (inactive)
8,CC(CCc1ccccc1)NC(=O)CSc1n[nH]c(-c2ccc(F)cc2)n1 (configuration not stated),134% (inactive)
9,COc1ccc(CNC(=O)Cc2ccc(NC(=O)N3CCSc4ncccc43)cc2)cc1OC,75% (inactive)
10,O=C(CSc1n[nH]c(-c2ccccc2Cl)n1)N1CCN(c2ccccc2F)CC1,123% (inactive)
11,COc1ccc(-c2noc(CN(C(=O)c3ccccc3Cl)C(C)C)n2)cc1,97% (inactive)
12,CC(C)c1ccc2occ(CC(=O)Nc3cccc(C(F)(F)F)c3)c2c1,0% (active)
13,CN1CCc2nc3sc(C(=O)c4ccc5c(c4)OCO5)c(N)c3cc2C1,116% (inactive)
14,CCc1ccc(NC(=O)c2oc3c(c2C)-c2[nH]ncc2CC3)cc1,59% (inactive)
15,Cc1cccc(CNC(=O)C2CCN(c3nc4ccc(Cl)cc4[nH]3)CC2)c1,79% (inactive)
16,Cc1ccc(S(=O)(=O)N2CCN(Cc3cc(=O)n4nc(-c5ccccc5Cl)sc4n3)CC2)cc1,64% (inactive)
17,COc1ccc(C(=O)NC(c2ccc(Cl)cc2)c2cc(Cl)c3cccnc3c2O)cc1 (configuration not stated),79% (inactive)
18,COCCCNC(=O)c1ccc(Cn2c(=O)c3ccccc3n(CC(=O)Nc3c(C)cccc3C)c2=O)cc1,83% (inactive)
19,CCOC(=O)c1ccc(NC(=O)Cn2cc(C(=O)c3ccc(CC)cc3)c(=O)c3ccc(C)nc32)cc1,143% (inactive)
20,Cc1cc(NC(=O)c2cccnc2)cc(-c2nc3cc(Cl)ccc3o2)c1O,157% (inactive)
21,CSc1ncc(C(=O)NCc2ccccc2)c(-c2ccccc2)n1,10% (active)
22,O=C(Nc1ccc(OC(F)(F)F)cc1)NC1COc2ccccc2C1 (configuration not stated),-3% (active)
23,Cc1cccc2sc(N(Cc3cccnc3)C(=O)CCS(=O)(=O)c3ccccc3)nc12,82% (inactive)
